PubChem BioAssay (Tox21)
Records with an inconclusive call do not appear. Entries that show only a call come without a potency. Values without a mark were called inactive. Calls of active or inactive are those of the source. The call rests on the fitted dose curve.
Potency means the concentration at half of the fitted maximal effect.

Experiment: p53 small molecule agonists, cell-based qHTS assay with rat liver microsomes: qHTS cell viability counter screen (AID 1963580); further: nearly all actives have a fitted effect of over 45% in size
Settings: p53RE-bla HCT-116 + rat microsomes, ATP viability, 16 h; series mostly up to 66 µM
From the text: National Center for Advancing Translational Sciences [NCATS]
Division of Preclinical Innovation [DPI]
U.S. Environmental Protection Agency [EPA]
National Institutes of Environmental Health Sciences [NIEHS]
National Toxicology Program [NTP]
U.S. Food and Drug Administration [FDA]
p53, a tumor suppressor protein, is activated following cellular insult, including DNA damage and other cellular stresses. The activation of p53 regulates cell fate by inducing DNA repair, cell cycle arrest, apoptosis, or cellular senescence. The activation of p53, therefore, is a good indicator of DNA damage and other cellular stresses. The CellSensor p53RE-bla HCT-116 cell line contains a stably integrated beta-lactamase reporter gene under control of the p53 response elements. The activation of the reporter gene under culture conditions can be detected by fluorescence intensity. This cell line was used to screen the Tox21 10K compound library in the condition of presence of rat liver microsomes and to identify agonists that activate the p53 signaling pathway after in vitro metabolic activation (Ooka et al., Archive of Toxicology 96:1975-1987, 2022). The cytotoxicity of the Tox21 compound library against the p53 RE-bla HCT-116 cell line was tested in parallel by measuring the intra cellular ATP content in the same wells.
Tox21 Assay Protocol Summary:
The p53RE-bla cells were dispensed at 4,000cells/3ul/well in 1536-well black-clear bottom plates. After the assay plates were incubated at 37 C, 5% CO2 incubator for 5 hours, 23 nL of compounds dissolved in DMSO, positive controls or DMSO only was transferred to the assay plate. Following compound addition, 3 uL of rat liver microsomes (Molecular Toxicology, Boone, NC) at final concentration of 0.5 mg/mL and 1uL of B-Nicotinamide adenine dinucleotide 2'-phosphate (NADPH) at final concentration of 0.5 mg/mL were transferred to the assay plate. The plates were incubated at 37 C for 16 hours. 1 uL of LiveBLAzer detection mixture was added to each well and the plates were incubated at room temperature in the dark for 2 h. Fluorescence intensity at 460 and 530 nm emission and 405 nm excitation were measured by an Envision plate reader. For cell viability readout that measures cytotoxicity, 4 ul/well of CellTiter-Glo reagent was added into the assay plates using a Flying Reagent Dispenser. After 30 min incubation at room temperature, the luminescence intensity in the plates was measured using a ViewLux plate reader.
For `CC1=Nc2ccccc2C1(C)C`, the Potency was “inactive”.
For `C=CC(C)=CCC=C(C)C`, the Potency was “inactive”.
With `COC(=O)Nc1nc2ccc(C(=O)c3cccs3)cc2[nH]1` the Potency was “inactive”.
With `Brc1ccccc1-c1ccccc1` the Potency was “inactive”.
With `CCO[C@H](Cc1ccc(OCCc2ccc(OS(C)(=O)=O)cc2)cc1)C(=O)O` the Potency was “inactive”.
With `CCCCCCCCCCCCOCCOS(=O)(=O)O` the Potency was “inactive”.
For `CC(C)COC(=O)/C=C/c1ccccc1`, the Potency was “inactive”.
For `CN(C)CCCO[C@@H]1[C@H]2OC(C)(C)O[C@H]2O[C@@H]1C(O)CO` (stereo not given in full), the Potency was “inactive”.
With `O=c1[nH]c(=O)n([C@H]2C[C@H](O)[C@@H](CO)O2)cc1F` the Potency was “inactive”.
For `COC(=O)CCCCCCCC(=O)OC`, the Potency was “inactive”.
In the case of `CC(C)N(C)C`, the Potency is reported as “inactive”.
In the case of `CC(=O)Nc1ccc(/C=N/NC(N)=S)cc1`, the Potency is reported as “inactive”.
With `CCCCCCCC/C=C\CCCCCCCC(=O)N(CCO)CCO` the Potency was “inactive”.
With `N#CCCNCCC#N` the Potency was “inactive”.
With `CC[C@]12CCCN3CCc4c(n(c5ccccc45)C(=O)C1)[C@@H]32` the Potency was “inactive”.
With `O=C1CCCN1C1CCCCC1` the Potency was “inactive”.
In the case of `CCCCCCCC/C=C\CCCCCCCC(=O)N(C)CC(=O)O`, the Potency is reported as “inactive”.
For `CCCCCCCCCCCCCCCCCC[N+](C)(C)Cc1ccccc1`, the Potency was 46.2 µM (active).
With `C=Cc1c(C)c2cc3[nH]c(cc4nc(cc5nc(cc1[nH]2)C(C)=C5CCC(=O)O)C(CCC(=O)O)=C4C)c(C)c3C=C` the Potency was “inactive”.
With `CCCC/C=C/CCCCO` the Potency was “inactive”.
With `NC(=O)Cn1c(=O)cc(CCN2CCN(c3nccc4sccc34)CC2)c2ccc(F)cc21` the Potency was “inactive”.
In the case of `Cc1cccc(Br)c1`, the Potency is reported as “inactive”.
In the case of `CCOC(=O)/C=C/c1ccccc1`, the Potency is reported as “inactive”.
In the case of `Oc1cccc(-c2c3nc(c(-c4cccc(O)c4)c4ccc([nH]4)c(-c4cccc(O)c4)c4nc(c(-c5cccc(O)c5)c5ccc2[nH]5)CC4)C=C3)c1`, the Potency is reported as “inactive”.
In the case of `CCOC(=O)C1=C[C@]2(CC)CCCN3CCc4c(n1c1ccccc41)[C@@H]32`, the Potency is reported as “inactive”.
For `Oc1c(Cl)cc(Cl)c2cccnc12`, the Potency was “inactive”.
In the case of `CCC(=O)OCCc1ccccc1`, the Potency is reported as “inactive”.
For `CC(C)C(C)C`, the Potency was “inactive”.
With `CCCNC(C)C(=O)Nc1c(C)csc1C(=O)OC` (stereo not given) the Potency was “inactive”.
In the case of `Cc1nn(C)c(Oc2ccccc2)c1/C=N/OCc1ccc(C(=O)OC(C)(C)C)cc1`, the Potency is reported as “inactive”.
For `CCN(Cc1ccncc1)C(=O)C(CO)c1ccccc1` (stereo not given), the Potency was “inactive”.
With `C[C@@]12CCC[C@H]1[C@@H]1CC[C@H]3C[C@@H](O)CC[C@]3(C)[C@H]1CC2` the Potency was “inactive”.
For `OCCN1CCN(CC/C=C2/c3ccccc3Sc3ccc(C(F)(F)F)cc32)CC1`, the Potency was “inactive”.
With `C=C(C)CS(=O)(=O)O` the Potency was “inactive”.
Work on `NC(N)=NCCN1CCCCCCC1` yielded an activity change, negative = cytotoxicity of 0.194% [at 0.249 µM].
With `O=C1Cc2ccccc2N1c1c(Cl)cccc1Cl` the Potency was “inactive”.
In the case of `C1CCC2(CCCCO2)OC1`, the Potency is reported as “inactive”.
For `C=C1CC[C@H]2C[C@@H]1C2(C)C`, the Potency was “inactive”.
With `CC(C)c1ccccc1N` the Potency was “inactive”.
In the case of `CO[C@]12C[C@@H](COC(=O)c3cncc(Br)c3)CN(C)[C@@H]1Cc1cn(C)c3cccc2c13`, the Potency is reported as “inactive”.
